Pf Dd2 growth – qHTS Primary assay for Inhibitors of Plasmodium falciparum Dd2 growth in vitro. P. falciparum Dd2 growth, SYBR Green, 72 h. Potency, µM (doses to about 28.9 µM), without a hit: at the top dose activity, negative = inhibition, hits mostly inhibitors. 120,000 tested, 4.3% active. AID 1347417, 2020; active means well fitted inhibition curve with a large enough effect;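 further: plate controls were DMSO vehicle for no effect and reference drug for full effect; nearly all actives have a fitted effect of over 65% in size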
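Readout: SYBR Green fluorescence, 485 nm excitation, 535 nm emission, after ~16 h lysis at 37C. Before that, Dd2-infected red cells (2.5% hematocrit) grew 72 h with compound, 29 uM top final concentration.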
The depositor's hits bear a star; i = inactive; [ ] = dose if it differs, or a comment. Many of the other results were omitted from the sample, so hits are more common in it than they were. Potency means the concentration at half of the fitted maximal effect.

SMILES	Pf Dd2 growth
CCC(=O)N1CCN(C2CCN(CCc3ccccc3)C2=O)CC1 (stereo not drawn)	i
COCCNC(=O)Cn1nc2c(cc1=O)CCCCC2	-7.9%
CC(C)Oc1cccc(-c2cn(C)c(=O)n3cc(CN4CCOCC4)nc23)c1	i
CCc1ccccc1NC(=O)Cn1cccc1-c1nc(-c2ccccc2)no1	2.82µM*
CC(C)C[C@@H]1N[C@H](C(=O)NC2CCC2)Cc2cn(Cc3ccncc3)c3cccc1c23	-28.3%[44.1 µM]
O=C1CCC2(CCNCC2)CN1CCCNc1cccnc1	7.8%
Cc1csc(NC(=O)c2ccc3c(c2)OCC(=O)N(Cc2cnn(C)c2)C3)n1	i
Cc1ccc(-c2nc3cnccn3c2NCCC(=O)O)cc1	10.3%
CC(=O)N1CC2(Cc3ccccc31)CN(C(=O)c1ccc(C)cc1)C2	-14.6%
Cc1ccc(C(=O)N2CCN(C(=O)c3nnn4c3COC(c3ccc(Cl)cc3)C4)CC2)s1 (stereo not drawn)	2.82µM*
Cn1cnc(C(=O)N2CC3CC(C2)[C@H]2CCCC(=O)N2C3)c1 (stereo partly drawn)	1.7%
O=C([C@@H]1C[C@H](Oc2ccccc2)CN1C(=O)C1(c2ccccc2)CC1)N1CCCC1	1.78µM*
COCCCNC(=O)N1CCCC(c2nc(-c3cnccn3)no2)CCNC(=O)CC1 (stereo not drawn)	i
COC(=O)c1ccc(Cn2cnc3nc4c(cc3c2=O)CCCC4)cc1	55.6%
O=[S+]1([O-])NC2(CCN(Cc3ccccn3)C2)COc2ccncc21 (stereo not drawn)	57.3%
O=C(CCC1CCN(C(=O)c2ccccc2)CC1)Nc1cccnc1	-1.5%
CC(C)CN1C(=O)c2ccccc2C(C(=O)N2CCSCC2)C12CCCC2 (stereo not drawn)	-14.7%
CC(C)(O)C#Cc1ccc(C(=O)N2CCOCC2CC(=O)O)o1 (stereo not drawn)	15.3%
CC(=O)N1CCC(N2CCC3(CC2)CN(Cc2ccccc2)CC3CO)CC1 (stereo not drawn)	22.0%
Cc1cn2nc(C(=O)NC3CCc4ccccc43)cc2c(N2CCCC2)n1 (stereo not drawn)	5.62µM*
CC1=C[C@@H](CN2CCC(C(N)=O)CC2)[C@H](C(C)C)C[C@H]1Cc1nnc(-c2ccccc2F)o1	i
C#CCNC(=O)C[C@@H]1CCN(C(=O)CCCCC)C[C@@H]1CC	i
O=C(Cc1ccccc1Cl)N1CCC2(CC1)NC(=O)N(c1cccc(F)c1)N2	-8.9%
CC(C)C(=O)N1CCCN(S(C)(=O)=O)c2ccccc21	11.2%
Cc1ccc(CNCc2c(C(=O)O)n(Cc3ccccc3C)c3cc(C)ccc23)cc1	3.16µM*
SMILES	Pf Dd2 growth
Cc1ccc(C(=O)N2CCCN(Cc3ccncc3)C(c3ccccc3)CC(=O)NCC2)cn1 (stereo not drawn)	i
COc1ccc(Cl)cc1NC(=O)Cn1c(=O)n(CCCC(=O)NCCc2ccc(OC)c(OC)c2)c(=O)c2ccccc21	11.2µM*
O=C(c1ccc(F)c(F)c1)N1CCC(n2cc(-c3nc(-c4ccccc4)no3)nn2)CC1	-1.8%
Cc1ccc(Cl)cc1N1CCN(C(=O)CCNS(=O)(=O)c2ccc3c(c2)CCN3C(=O)C2CC2)CC1	-7.1%
COc1ccc(CN2Cc3cc(NC(=O)c4ccc(Cl)cc4)ccc3OC(C)C2=O)c(OC)c1 (stereo not drawn)	i
CCN(CC)CCCNC(=O)Cc1csc2nc(-c3ccc(Cl)cc3)cn12	8.91µM*
CCN(C(=O)CSc1nc(-c2ccc(C(C)C)cc2)no1)c1cccc(C)c1	0.891µM*
CCCN(CC1CCOC1)C(=O)Nc1c(F)cccc1F (stereo not drawn)	4.0%
O=C(NCCN1CCN(c2ccccc2F)CC1)C1COc2ccccc2C1 (stereo not drawn)	2.9%
CCOc1ccc(NC(=O)CSc2nnc(NC(=O)Nc3ccccc3)s2)cc1	29.2%
O=C(CC[C@H]1NC(=O)c2ccccc2NC1=O)Nc1n[nH]c(CCc2ccccc2)n1	-3.6%
COc1ccc(Cn2c(C3CCN(C(=O)c4cccc(OC)c4)CC3)n[nH]c2=O)cc1	-9.8%
CN(C)CCNC(=O)c1ccc2nc(CCc3ccccc3)oc2c1	22.7%
O=C(c1ccc(Cl)cc1)N1CC2(CCN(Cc3cccnc3)C2)Cc2ccccc21 (stereo not drawn)	8.91µM*
CCN1c2cc(C(=O)NCc3ccc(F)cc3)ccc2C(=O)N2CCCCCC21 (stereo not drawn)	i
N#Cc1cccc(NC(=O)NC[C@H]2C[C@@H]3CCN2C[C@@H]3CN2CCN(c3ccc(F)cc3)CC2)c1	i
O=c1oc2c(CN3CCN(CCO)CC3)c(O)ccc2cc1-c1ccccc1	-16.8%
O=C(CN1C(=O)NC(c2ccc(Cl)cc2)C2=C1COC2=O)Nc1ccc2c(c1)OCCO2 (stereo not drawn)	-14.3%
CCn1ccc2cc(S(=O)(=O)N3CCC(C(=O)NCCc4ccc(SC)cc4)CC3)ccc21	8.91µM*
CN1C(=O)[C@H]2CN(Cc3cc(F)cc(F)c3)C[C@H]2C1=O	62.1%
O=C(NCC1(COc2cccnc2)C[C@@H](O)[C@@H](O)C1)Nc1cccnc1 (stereo partly drawn)	26.0%[44.1 µM]
CCN(CC)c1cc(CCC(=O)NCCN2CCCCCC2)ccn1	3.55µM*
COCCN1CC(Cc2cccc(-c3nnc(C)s3)c2)CC1=O (stereo not drawn)	-9.4%
Cc1cc2nc3n(c(=O)c2n1CC(=O)NCCCc1ccccc1)CCCC3	-12.3%
Cc1ccc2c(C(=O)NC3CC3)cnn2c1	-6.2%[44.1 µM]

Bioassay records deposited in PubChem BioAssay by National Center for Advancing Translational Sciences (NCATS).
